Results reported in PubChem BioAssay AID1508600 (Functional Genomics Laboratory (NCATS/FGL), 2020).
Out of some 53,000 sequences screened, about 3,700 (7%) were called active. Only a selection was taken, and actives are over-represented in it overall. Values without a mark were called inactive.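 The calls were made as follows: active = gene knockdowns whose robust z-score for IL-1 alpha signal is at least 2 or at most -2, so actives lie on both sides; inactive = the rest.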

Test: Components of the Cytosolic LPS Sensing Pathway: Gene Identification via Genome-wide siRNA Screen;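 also: robust z of the log signal after scaling to non-targeting control siRNA wells of the plate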
Settings: RAW264.7 macrophages, IL-1a HTRF, actives lie on both sides, screened at 100 nM (by protocol), cells primed 5 h with Pam3CSK4 first
In short: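 RAW264.7 mouse macrophages reverse-transfected with single siRNAs (100 nM final) for 48h, primed with Pam3CSK4 for 5 hours, then transfected with LipidA for 24 hour. Supernatant IL-1a read by HTRF; values normalized to negative-control median, log-transformed robust z-scores.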

Point of comparison: UAUACCUUAGUGCUGAGGGTT against Olfr736, z-score -1.02. Against it:
- GGAAGUCCACGAAACUAAATT against Prl3d1 — higher, 0.359
- CGACCUGUGGGAAGAUAUUTT against Apoa5 — higher, -0.992
- GGCCAUUGUUGAAAUGUACTT against Myh14 — higher, 0.175
- GGUAUCAACAUCACGAUUCTT against Mrgpra1 — higher, 0.487
- GCACCUGGUGAAUUUUACCTT against Tmem106c — higher, -0.85
- GGACCUUUAAAGCUAAGCUTT against Ccn5 — lower, -1.4
- GGAGUUUUCAAAAAACAGATT against Dsc2 — higher, -0.356
- GGAUACUGCCAUUCAUAGGTT against Cstdc2 — higher, -0.182
- GGAAAGCUUUCUUCACCUGTT against Olfr206 — lower, -1.73
- GGCGCAAUGCUCAUGUGAATT against Gzmc — higher, -0.54
- GGAAGUUUUGGCUUAGGCATT against Tmco5b — higher, 1.58
- GGCGAUCCACAGGAACUCUTT against Tiam1 — lower, -1.23
- GCAACAACGAGUCAUGGCUTT against Plcd1 — higher, -0.502
- GGAUCUUUCCUGAUUUAUATT against Ggt5 — higher, 0.989
- GCAGGCAUCAUCACGACAUTT against Gprc5c — higher, 0.402
- GGAGUUCUUCUUCAAUGAGTT against Kcnd3 — lower, -1.3
- GCGUACGUUCUCCUAACAUTT against Hbs1l — lower, -1.9
- GGGUGCAAACAAAAUGAUGTT against Pgm1 — lower, -1.42
- CCUUCUCUGCCUCGAUGAUTT against Cox14 — lower, -1.23
- GGGAAGAUGUGAUGUCUUUTT against Rab29 — higher, -0.556
- GGUCUUAAUCUCAGGAUGATT against Car5a — higher, -0.294
- GGACACAGAAUGUUCUUGGTT against Rps3 — higher, 0.029
- CCGAUCACUCAUGGUUGACTT against Sra1 — higher, 0.565
- GCCUGUGCAAAAAGUAGGGTT against Grasp — higher, -0.0182
- GGGCCAAUAGGAGUUCUUUTT against Tcf20 — higher, 0.285
- GGAGAAUCUUAGAGAUUAUTT against Pramel1 — higher, 0.722
- GCAGCUAAGCACUGGAAAATT against Coq4 — higher, 0.318
- GGAAAAAGAGGCCUCAAAGTT against Nek5 — higher, 1.46
- GAAGUUCAAUGGAGAAGACTT against Arl2 — higher, -0.825
- GGUGUUCAGACUACCCUCUTT against Serpina3m — lower, -1.16
- GGGCCAUAAGAUCUGUACUTT against Ccl24 — higher, 0.472
- GGUCCUCUAAAGAAUAAAGTT against Cela3b — higher, 0.541
- GGCUACCAUAGGUUUUAAUTT against Serinc4 — higher, 0.946
- CCCGGAUGAUGGAGAUAUUTT against Mnd1 — higher, -1
- GCCUGAUCUACUGUGGUCCTT against Olfr1347 — higher, -0.167
- GGCUUGAUCUUCGUAGUGGTT against Arf1 — higher, 0.132
- GCUUAAGAGAUUCAAAUUGTT against Olfr1317 — higher, 0.036
- GCUCUAAACAUGAUUCAAGTT against Akap9 — higher, 1.17
- GGCAGCUAAGUACGUUCAUTT against Gba — higher, 0.177
- GGAAAGAGAACAUAAAAGATT against Pla2g4a — higher, -0.995
- GCAGCAUCGCGUAGAAACATT against Gar1 — higher, -0.566
- CCGUGCACAACAUUGCCUATT against Qtrt1 — higher, -0.552
- GGAAUUUUCAAGGAACAAUTT against Il1rapl2 — lower, -1.8
- GGCGUGUAUGUCAAAAAUATT against Grip1 — higher, -0.201
- GGAGUUGUUACUCUAUUUUTT against Pkd2l2 — higher, -0.426
- GCUCUCACACCCUUAUGUATT against Nptn — lower, -1.45
- GGCGAGAAAUUCUUCACAUTT against Plxna3 — lower, -1.51
- CCAAAACCUCAUGCUGAAATT against Zfp758 — higher, 0.396
- GCUAAUACGAUUUACUUUGTT against Cntn6 — higher, 0.586
- GGACGUAUAUCCUUUUAUGTT against Spaar — higher, -0.151
- GGUCUUUCUUCGAGGAGUCTT against Ccdc33 — lower, -1.03
- CCGUAAGAAGGAAAACGCATT against Kcnd1 — higher, -0.506
- GGUAAGGUUACAGCACUGATT against Chac2 — higher, -0.489
- GGAAUAUCUGAUAUCAGUATT against Mdga2 — higher, 0.0727
- GGCUUCCUCAUCGAUAUAATT against Ccnh — higher, 0.21
- GGACAAGGAGGAUUUCUUCTT against Nprl2 — higher, -0.226
- CCUUCUAAGAGAAAAACGUTT against Eps15 — higher, 0.198
- GGUAAACAGAAUAGAAUCCTT against Lcmt1 — higher, 0.622
- GCCUGUGUAUUCUCGCUAUTT against Mon1a — higher, 0.345
- GGACCAGUUAUCCUCACUGTT against Eapp — higher, -0.514
- GCACAGCUAAACUUAACUATT against Taz — higher, 0.711
- GCAAAUUUACCUCGGUUUUTT against Olfr46 — higher, 0.388
- GCUGAGAGGUAAAGACACATT against Cntd1 — higher, 0.116
- UCCAGAGGAUCCGCUGUGATT against Krt74 — higher, -0.632
- GGAUCCUUCGCUUUUAUCGTT against Nox1 — higher, -0.343
- GGAAAAUCACUUCAUUCACTT against Ltk — higher, 0.893
- CCUUCGUAGUCUUGAUGUGTT against Olfr1179 — higher, -0.104
- GGAUCAAAAAAAAACUGGATT against Sinhcaf — higher, 1.19
- GGAAUUAGUCUCCAAAUAUTT against Sh2d1b1 — higher, 0.604
- GGUUCUUGGUUUACAUAAGTT against Slc39a12 — lower, -1.23
- GGGAAAACCAUACAAAAUATT against Olfr228 — higher, -0.525
- GCACGUCCUCGAUCUCUGUTT against Extl3 — higher, -0.705
- GGUGUCUGAUGAUGAAUAUTT against Cnnm3 — higher, 0.322
- GGAUGUGCCUCGGUUGGAUTT against Gulo — higher, 0.663
- GCCCAUUGAUCCGGAGUAATT against Dusp28 — higher, 0.252
- GGGUUUCUAUGAAGAGAUCTT against Fhod1 — higher, -0.624
- GCCUUACAUGAGCCCAUGUTT against Olfr550 — lower, -1.96
- GGACUUUAUUGAAAAUCUGTT against Zfp365 — higher, 0.593
- CCAAAUUCCUAUCAAGUUUTT against Ints2 — higher, 1.98
- GCGUCUCAUAGAGUUGGUGTT against Mblac2 — higher, 0.0617
- GGGCAAAAGCUGUUACAAGTT against Ahrr — higher, -0.0958
- GGUUCCUGGAUGGUUCCUATT against Vtcn1 — higher, 1.45
- GGGUAUGACAACAAACUUCTT against Gabrg2 — higher, -0.422
- GGAUGAAUCUGAAGAUUCCTT against Nol3 — higher, 0.113
- GGUGGACAAGCAAGUCUAGTT against Ube2o — higher, 1.97

For GGGAUACUUUCUUCGAGGATT against Soga3, the z-score was -2.36 (active).
With GCCUUACUGACUCGUGUCCTT against Ccp110 the z-score was -2.33 (active).
With GCUUCAACCCGGUCACACUTT against Kif6 the z-score was 2.81 (active).
For GGACAGAGUUACCUAGGCATT against Ticrr, the z-score was -2.81 (active).
In the case of GGGUGAUAAAAUUCAGAUUTT against Gpr88, the z-score is reported as 2.07 (active).
With GGGCCACAUGUGUUCACUATT against Shisa5 the z-score was -2.35 (active).
For GGAAGAAAAAUAUGCUUUCTT against Pls3, the z-score was 2.7 (active).
In the case of GGAGCUGACGUGCUACUUATT against Speg, the z-score is reported as 2.6 (active).
For CGCUUUAUUAGAUGGGCUATT against Dlx5, the z-score was -2.27 (active).
With GCCCAGAAAUAUAAUCAAATT against Bub1 the z-score was 2.17 (active).
For GCAGAGACUACUUAGCAAGTT against Adprm, the z-score was 2.29 (active).
In the case of GCUGGAAACCCGUAUACUATT against Krt23, the z-score is reported as 2.16 (active).
For GGAGAAGGAGCAGAUUAAATT against Krt8, the z-score was 2.07 (active).
In the case of GCAUGAUCAAAUUGUAUCUTT against Nde1, the z-score is reported as -2.21 (active).
For GGUACCAAUUGAAGAUAUATT against Ncoa7, the z-score was 2.2 (active).
For UGGGCCUUGUAGGCUUCAUTT against Rell2, the z-score was 2.3 (active).
With GGCAGGUUUUUGAACUGGUTT against Olfr725 the z-score was 2.28 (active).
With GGACUAAACAGAUUCACUATT against Rnase9 the z-score was -2.42 (active).
In the case of GCCAGUACGAAGUGAUCUGTT against Ackr4, the z-score is reported as 2.8 (active).
In the case of GCAAAUCGACCACUUUCCGTT against Cacng2, the z-score is reported as 4 (active).
With GGAAGACCUUGAAUUCCAGTT against Tspan31 the z-score was 2.87 (active).
In the case of GCCGCUAGCAUGGUCUAUUTT against Apoa5, the z-score is reported as 2.51 (active).
For GGUUUGGCAAACAUUUCAUTT against Akr1c20, the z-score was 2.02 (active).
